Source: PubChem BioAssay
Most compounds without a hit are left out; they make up all but 2.4% or so of the library.
D2 antag: HTS Assay for Allosteric Antagonists of the Human D2 Dopamine Receptor: Primary Screen for Antagonists. 340,000 compounds, 2% hits. HEK293 TREx D2 cells, calcium flux, dopamine EC80. D(2) dopamine receptor (Homo sapiens), P14416. inhibition, % at 10 µM. AID 485344, 2010; in the data active = inhibition above about 30%; inactive = below that, where a call was filed
Target sequence (P14416 whole entry, looked up): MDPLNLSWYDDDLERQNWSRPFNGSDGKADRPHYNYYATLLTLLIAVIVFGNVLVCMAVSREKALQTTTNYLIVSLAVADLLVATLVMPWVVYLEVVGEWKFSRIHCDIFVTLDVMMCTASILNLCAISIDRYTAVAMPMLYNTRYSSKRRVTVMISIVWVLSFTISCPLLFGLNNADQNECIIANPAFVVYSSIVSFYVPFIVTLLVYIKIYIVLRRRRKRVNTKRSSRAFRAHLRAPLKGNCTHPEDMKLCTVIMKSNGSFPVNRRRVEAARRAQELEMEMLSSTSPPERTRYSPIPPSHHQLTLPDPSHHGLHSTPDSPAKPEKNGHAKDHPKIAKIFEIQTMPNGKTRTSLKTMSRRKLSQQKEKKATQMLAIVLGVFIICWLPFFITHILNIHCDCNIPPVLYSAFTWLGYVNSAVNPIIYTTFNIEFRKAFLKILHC
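Tetracycline-induced HEK293 TREx cells expressing D2 receptor forced-coupled to calcium signalling, loaded with no-wash calcium dye. Compounds added and calcium flux read 180 s, then dopamine added at EC80 and read a further 180 s.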
D2 ag-1: Beta-Arrestin HTS for Positive Allosteric Modulators of the Human D2 Dopamine Receptor: Agonists. D(2) dopamine receptor (Homo sapiens), P14416. DiscoveRx PathHunter D2 beta-arrestin, luminescence, 90 min; 100% = 57 uM dopamine signal. activation, % (test concentration not listed). 360,000 compounds, 0.084% hits. AID 624465, 2012; in the data active = activation above about 40%; inconclusive = between about 15% and that limit
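DiscoveRx PathHunter D2 beta-arrestin cells (2,100/well) attached overnight, then compound-stimulated 90 min at 37 C in HBSS/10 mM HEPES/0.1% Tween-20 buffer; beta-galactosidase complementation read by luminescence after 1 h at ambient temperature. Dopamine 57 uM final (EC100) as control.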
D2 PAM-1: Beta-Arrestin HTS for Positive Allosteric Modulators of the Human D2 Dopamine Receptor: Potentiators; DiscoveRx D2 beta-arrestin cells, luminescence, 90 min; 100% = 57 uM dopamine signal; potentiation, % (no concentration beside the values); 360,000 compounds, 0.23% hits; in the data active = potentiation above about 50%; inconclusive = mostly about 30% to 49%
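D2 cells co-treated with compound plus 50 nM dopamine (EC20) for 90 min at 37 deg C to detect potentiation. Beta-arrestin recruitment was read as enzyme-fragment luminescence after 1 h at ambient temperature. Full response was set by 57 uM dopamine.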
D2 ag-2: HTS Assay for Allosteric Agonists of the Human D2 Dopamine Receptor: Primary Screen for Agonists. AID 485358, 2010. activation, % at 2 µM. 340,000 compounds, 0.53% hits. D(2) dopamine receptor (Homo sapiens), P14416. HEK293 T-REx D2 cells, calcium flux agonist mode;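 active = activation over 3 SD above normal in the single-dose calcium agonist read, cut at about 30% in these data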
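Agonism scored from kinetic calcium signal (1 read/sec, 180 s) following compound pin transfer, after a 10 s baseline. Cells: HEK293 Trex line expressing inducible D2 receptor coupled to calcium, dye-loaded after overnight culture at 30 C.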
D2 PAM-2: HTS Assay for Positive Allosteric Modulators of the Human D2 Dopamine Receptor: Primary Screen for Potentiators | HEK293 T-REx D2, calcium flux, EC20 dopamine potentiation | potentiation, % at 10 µM | 340,000 compounds, 0.34% hits | D(2) dopamine receptor (Homo sapiens), P14416 | AID 485347, 2010;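 active = potentiation over 3 SD above the plate norm, cut at about 30% in these data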
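Potentiation of an EC20 dopamine calcium response is measured in a force-coupled, tetracycline-inducible Hek293 Trex D2 line. Compound-only kinetic reads over 180 s flag agonists before dopamine addition.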
D3 ag: qHTS of D3 Dopamine Receptor Agonist: D3 Dopamine Receptor B-arrestin Agonist Confirmatory Assay; 2,300 compounds, 4% hits; AID 720506, 2013; DiscoveRx D3 beta-arrestin cells, luminescence, 90 min; Potency, µM (top dose mostly 76.9 µM), hits mostly activators; shares compounds with D2 ag-2; also: nearly all actives have a fitted effect of over 70% in size
D2 ag-3: qHTS of D3 Dopamine Receptor Agonist: D2 Dopamine Receptor B-arrestin Agonist Counterscreen; DiscoveRx PathHunter D2 beta-arrestin, luminescence, 90 min; response scale: percent relative to full dopamine signal; shares compounds with D2 ag-2; 2,300 compounds, 5.9% hits; Potency, µM (top dose mostly 76.9 µM), most hits filed as activators; AID 720507, 2013; also: nearly all actives have a fitted effect of over 70% in size
Hits are given with their value; - = inactive; ? = inconclusive; . = no result shown. Unless noted, calls follow the shape of the dose curve; as a rule, active = well fitted activation curve with a large enough effect; inconclusive = small, poorly fitted or top-dose-only effect; inactive = flat fitted curve, though single readings scatter.

SMILES	D2 antag	D2 ag-1	D2 PAM-1	D2 ag-2	D2 PAM-2	D3 ag	D2 ag-3
Cc1cc(C)cc(NC(=O)CCC(=O)Nc2nnc(C(F)(F)F)s2)c1	-	-	-	-	-	.	.
Cc1ccccc1C(=O)O/N=C(\c1ccccc1)c1ccccn1	72	?	-	77	-	?	?
CCN1CCc2c(sc(NC(=O)c3ccc(C(=O)c4ccccc4)cc3)c2C(N)=O)C1	-	-	-	74	-	-	-
Cc1ccc(CCNC(=O)C2CC(=O)N(C3CCCCC3)C2)cc1 (stereo unspecified)	-	-	-	-	-	.	.
Cc1ccc(SCCNC(=S)Nc2ccc(C)cc2C)cc1	-	-	-	-	-	-	-
CCc1ccc(CN2CCN(c3ncccn3)CC2)cc1	95	75	?	77	-	?	0.56µM
O=C(CCN1CCN(c2ccccc2)CC1)Nc1nccs1	93	-	-	71	-	-	-
OCC1(Cc2ccc(Cl)cc2)CCN(CCCc2ccccc2)CC1	69	41	-	78	-	-	?
COc1ccc2c(Sc3ccccc3)c(C(=O)NCc3cc(Br)ccc3OC)[nH]c2c1	.	.	.	-	-	.	.
Cc1ccccc1OCCC(=O)OCC(=O)NNC(=O)c1cccs1	.	-	-	.	.	-	-
CC(C)(C)OC(=O)N1CCC(c2nnc(SCc3ccccc3F)o2)CC1	.	.	.	-	-	.	.
O=C(C1CCCN(S(=O)(=O)c2cccc3cccnc23)C1)N1CCN(c2ccccc2F)CC1 (stereo unspecified)	37	-	-	-	-	-	?
COC(=O)c1ccc(OC(=O)c2ccncc2)cc1O	-	-	-	-	-	.	.
O=C(Nc1ccccc1)Nc1cccc(NC(=O)Nc2ccccc2)c1F	-	-	-	-	-	.	.
O=C(CCCCCNC(=O)c1ccccc1Br)N=Nc1c(O)[nH]c2ccccc12	-	-	-	-	-	-	-
Cc1nc2c(C(=O)NCCc3ccc(Cl)cc3)c[nH]n2c(=O)c1Cc1ccccc1F	.	.	.	.	-	.	.
CCN(CC)CCN(C(=O)c1ccco1)c1nc2c(C)c(C)ccc2s1	.	.	.	-	-	.	.
Cc1ccc(C2C=C(c3ccccc3)Nc3nc(NS(=O)(=O)c4ccc(C)cc4)nn32)cc1 (stereo unspecified)	.	.	.	-	-	.	.
Cc1sc2nc(CSCC(=O)Nc3ccc(Cl)cc3F)[nH]c(=O)c2c1C	-	-	-	-	-	-	-
O=C(CCC(=O)N1CCOCC1)NCCc1ccccc1	-	-	-	-	-	-	-
COC(=O)C1CCN(C(c2ccccc2Cl)c2sc3nc(-c4ccco4)nn3c2O)CC1 (stereo unspecified)	.	.	.	-	-	.	.
OC1(CNCc2ccccc2)C2CC3CC(C2)CC1C3 (stereo unspecified)	56	-	-	49	-	-	-
O=C(c1ccccc1F)N1CCN(S(=O)(=O)c2ccc3c(c2)OCCO3)CC1	-	-	-	-	-	.	.
COc1ccc(CCn2c(O)c(C3=c4ccccc4=NC3=O)sc2=S)cc1OC	-	-	-	-	-	.	.
OC(c1ccccc1)c1nc(-c2cccc(C(F)(F)F)c2)cs1 (stereo unspecified)	.	-	-	.	.	.	.
SMILES	D2 antag	D2 ag-1	D2 PAM-1	D2 ag-2	D2 PAM-2	D3 ag	D2 ag-3
COc1cc(/C=C/C(O)=C/C(=O)/C=C/c2ccc(O)cc2)ccc1O	-	-	-	48	-	-	-
COc1ccc(N2CCN(c3nc(Cl)nc(Nc4ccc(F)cc4)n3)CC2)cc1	-	-	-	-	-	.	.
COc1ccc(C2c3c(-c4ccccc4)n[nH]c3C(=O)N2c2ccc(C(=O)O)cc2)cc1 (stereo unspecified)	39	-	-	-	-	-	-
CC(=O)Nc1nonc1-c1nc2ccccc2n1C	-	-	-	-	-	.	.
COc1ccccc1NS(=O)(=O)c1ccc(C(=O)N2CCCC(C(F)(F)F)C2)cc1 (stereo unspecified)	-	-	-	-	-	-	-
O=C(NC1CC2CCCC(C1)N2Cc1ccccc1)C1CCCCC1 (stereo unspecified)	-	-	-	-	-	.	.
CC(CNC(=O)Cn1ccc2cc(S(=O)(=O)N3CCCCCC3)ccc21)c1ccccc1 (stereo unspecified)	.	.	.	-	.	.	.
O=C(c1ccccc1)c1ccc(Cn2cc(CCCO)nn2)cc1	-	-	-	-	-	.	.
CC(C)c1ccccc1NC(=O)COC(=O)c1ccc(Cl)c(S(=O)(=O)N2CCCCCC2)c1	-	-	-	-	-	.	.
Cc1cccc(CSc2nnc([C@@H]3CCCN3C(=O)OC(C)(C)C)o2)c1	36	-	-	-	-	-	-
CC1(C)CC(=O)C2=C(C1)N1C(=C(C#N)C2c2ccc(Cl)cc2)N=C(N)c2ccccc21 (stereo unspecified)	-	-	-	-	-	.	.
Cc1ccc(SCCC(=O)NC(C)(C)C)cc1	-	-	-	-	-	.	.
CCN(C(=O)CCS(=O)(=O)c1cc2c(cc1C)NC(=O)CO2)c1cccc(C)c1	.	.	.	-	-	.	.
COc1ccc2nc(NC(=O)c3ccc(S(=O)(=O)N4CCCC(C)C4)cc3)sc2c1 (stereo unspecified)	.	.	.	-	-	.	.
Cc1ccc(OCCCSc2nc(-c3ccc(C(C)(C)C)cc3)nc3cc(=O)[nH]n23)cc1C	.	.	.	.	-	.	.
COc1cc(C=O)ccc1OCCSc1ccc(C)cc1	-	-	-	-	-	.	.
COc1ccc(NC(=O)CC(C)n2nc(C)cc2C)cc1Cl (stereo unspecified)	.	.	.	-	-	.	.
Cc1cccc(Cn2c(COc3ccccc3)nc3ccccc32)c1	.	.	.	-	-	.	.
C(#Cc1ccccc1)CN1CCN(c2ccccn2)CC1	-	-	-	45	-	-	-
Cc1ccc(S(=O)(=O)N2CCN(C(=O)COC(=O)/C=C/c3ccccc3)CC2)c(C)c1	-	-	-	-	-	-	-
CCc1cc(C(=O)Cc2cnn(-c3ccccc3)c2)c(O)cc1O	-	-	-	-	-	.	.
